The record followed here is PubChem BioAssay (NCI).

The panel holds about 83,000 compounds, 20% with a hit somewhere; the sample as a whole holds those more often.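 Single-concentration screen, 48 h exposure, 96-well plates. Endpoint: percent growth. Below 10 = active.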 Activity calls are given as the source filed them.

This assay has as its system HL-60(TB) leukemia. The assay is described as follows: NCI-60 one-dose screen, 48 h (100 = growth as untreated, 0 = no growth, -100 = all killed). Conditions: 10 µM unless noted.
On to `CC(C)(C)CC(C)(C)Cc1ccc(OCCOCC[N+](C)(C)Cc2ccccc2)cc1`, for which the growth was -52.6% (active).

`COc1ccc(C(=O)c2cc(OC)c(OC)c(OC)c2)cc1OC(=O)CCl`: the growth was -34.4% (active). The figure for `Nc1ccn(C2O[C@H](CO)[C@@H](O)[C@H]2O)c(=O)n1` (stereo partly specified) is 99.7% (inactive). For `CS(=O)(=O)c1cccc(Nc2ncc3cc(-c4ccccc4Cl)ccc3n2)c1`, the growth was -8.46% (active).

For `Cc1cc(-c2ccc(N=Nc3c(S(=O)(=O)O)cc4cc(S(=O)(=O)O)cc(O)c4c3O)c(C)c2)ccc1N=Nc1c(S(=O)(=O)O)cc2cc(S(=O)(=O)O)cc(O)c2c1O`, the growth is 119% (inactive). The figure for `CCOc1ccccc1-n1c(CN2CCN(C(=O)COc3ccc(CNCCCCCCN4C5CCCC4CC(OC(=O)Nc4cc(C)ccc4OC)C5)cc3)CC2)nc2ccccc2c1=O` (stereo unspecified) is -76% (active). The figure for `O=C(CN1C(=O)/C(=C/c2ccco2)SC1=S)NCCc1c[nH]c2ccc(F)cc12` is 95.9% (inactive); for `Cc1cn2c(/C=C3/C(=O)Nc4c3ccc3ccccc43)c(C(F)(F)F)nc2s1` it is 1.47% (active); for `CC(C)(C)c1ccc(C(=O)Nc2sc3c(c2C(N)=O)CCC(=O)C3)cc1` it is 3% (active).

Take `Cl.[Pt].[c-]1ccccc1-c1ccccn1.c1ccc(P(c2ccccc2)C([PH+](c2ccccc2)c2ccccc2)[PH+](c2ccccc2)c2ccccc2)cc1`: the growth was 7.19% (active).

Take `Nc1nc(Br)nc2c1ncn2C1CC(O)C(CO)O1` (stereo unspecified): the growth was 46% (inactive). For `COc1ccc(/C=C2/CN(CCC#N)C/C(=C\c3ccc(OC)cc3)C2=O)cc1`, the growth is 13.6% (inactive). For the compound `Cn1c(=O)c2[nH]c(=S)n(Cc3ccccc3)c2n(C)c1=O`, the growth was 101% (inactive).

For the compound `CC1(C)CC[C@]2(CO)CC[C@]3(C)[C@](O)([C@H](O)C[C@@H]4[C@@]5(C)CCCNC(C)(C)[C@@H]5CC[C@]43C)[C@@H]2C1`, the growth was 71% (inactive). `CNC(=O)OC1C(O[C@H]2C[C@H]3[C@@H]4CC=C5C[C@@H](O)CC[C@]5(C)[C@H]4CC[C@]3(C)[C@H]2[C@H](C)C(=O)CCC(C)C)OCC(O)C1OC1OCC(O)C(O)C1OC(=O)c1ccc(OC)cc1` (stereo partly specified): the growth is -12.1% (active).

Consider `Nc1nc(Nc2ccccc2)c2ncn(Cc3ccc4c(c3)OCO4)c2n1`, for which the growth was 25.1% (inactive).

With `CC(C)OC(=O)c1cc(NC(=S)OC(C)C)ccc1Cl`, the growth was 86.2% (inactive). For `Cc1ccc2c(c1)C(C)Cc1c(ncnc1-n1cnc3ccccc31)N2C` (stereo unspecified), the growth was -19.1% (active). Regarding `CNC(=O)NN`, the growth was 64% (inactive). Next, `C[N+](C)(C)c1ncnc2[n-]cnc12`: 103% (inactive).

As to `CSc1nc2c(c(=O)[nH]1)C1(C(=O)Nc3ccccc31)c1c(nc(SC)[nH]c1=O)N2`, the growth was 107% (inactive).

Take `COc1cc(/C=C/c2cc(O)c(C(C)=O)c(O)c2)cc2c1O[C@]1(C)CC[C@@H](O)C(C)(C)[C@H]1C2`: the growth is 28.1% (inactive). Regarding `COc1cc2ncnc(Oc3cccc(NC(=O)Nc4cc(C(C)(C)C(F)(F)F)on4)c3)c2cc1OC`, the growth is 12.1% (inactive). Next, `Cn1c2ccccc2c2ssc(=S)c21`: 43.5% (inactive); `COc1cc(/C=C/c2ccc3c(Br)cc(Br)c(O)c3n2)ccc1O`: -47.3% (active); `Cn1cc(-c2nc3c(F)cc4[nH]ncc4c3c3c2CCCC3)c(C(F)F)n1`: 10.8% (inactive). The figure for `CSc1nc2ccc(C)cc2cc1/C=C1/C=C(c2ccccc2)NC1=O` is 87.4% (inactive).

For `Cc1ccc(-c2nc(N3CCN(C(=O)Nc4ccc(Cl)c(C(F)(F)F)c4)CC3)c3ccccc3n2)cc1`, the growth was 98.9% (inactive).

`COc1ccc(/C=C/C(=O)/C=C/c2cc3ccc(Cl)cc3[nH]c2=O)cc1`: the growth is 71% (inactive). On to `CN(C)/C=C1\SC(=Nc2ccc(Cl)cc2)NC1=O`, for which the growth was 99.5% (inactive).

As to `CC(C)CCC[C@@H](C)[C@H]1CC[C@H]2[C@@H](Nc3ccc(O)cc3)CCC[C@]12C`, the growth was 39.2% (inactive). Next, `O=[N+]([O-])c1cccc(-c2cc(-c3cc(Br)ccc3O)[nH]n2)c1`: -17.1% (active). `C=CCCCCOc1ccccc1-c1cnc(OCCCCC=C)n1C`: the growth is 66.5% (inactive). The figure for `COC(=O)N/N=C/c1coc2ccc(Cl)cc2c1=O` is 105% (inactive). Next, `Cc1nc2cc(Nc3nc(Cl)nc(Nc4ccc(F)cc4)n3)ccc2n1Cc1ccccc1`: 53.2% (inactive). For the compound `O=C1Nc2ccccc2/C1=C/c1cccn1CCCCCCn1c2ccccc2c(=O)c2ccccc21`, the growth is 54.5% (inactive).
